The results in this text go back to PubChem BioAssay AID1839 (Johns Hopkins Ion Channel Center, 2009).

Out of some 2,400 compounds screened, about 220 (9.2%) were called active. Only a selection was taken, and actives are over-represented in it overall. A number with no mark means an inactive call.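 Rule for the calls: active = signal change above the mean of dofetilide-free buffer controls plus 3 SD, so a positive margin; inactive = the rest.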

The assay can be described thus: thallium signal changes without hERG – cell-based, CHO-K1 parental line, FluxOR thallium flux, counter-screen for hERG block protection project, confirmation (AID 1839).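 Note: compounds applied alone with no dofetilide to cells lacking hERG.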 The conditions noted are these: CHO-K1 parental cells, FluxOR thallium flux fluorescence; at 10 µM.
As to `CC/C(=C\C=C\[C@@H]1C=C[C@@H]2CCC[C@H]2[C@@H]1C(=O)c1ccc[nH]1)[C@@H]1O[C@@H]([C@@H](C)C(=O)O)CC[C@@H]1C`, the signal change vs control minus 3*SD hit threshold (margin above threshold, higher = more increase) is 83% (active).
With `Cc1ccc(/C=C2\C(=O)NC(=S)N(c3ccc(F)cc3)C2=O)s1`, the signal change vs control minus 3*SD hit threshold (margin above threshold, higher = more increase) is -30.1%.
Regarding `O=c1c2cc(Br)ccc2[nH]c(=S)n1-c1ccccc1`, the signal change vs control minus 3*SD hit threshold (margin above threshold, higher = more increase) is -20.2%.
Take `CN1C(=O)/C(=C/c2ccc(Cl)s2)C(=O)NC1=S`: the signal change vs control minus 3*SD hit threshold (margin above threshold, higher = more increase) is -29.5%.
With `CCCCN1C(=O)/C(=C/c2ccc(N3CCCCCC3)cc2)C(=O)NC1=S` the figure was -36%.
